Data taken from PubChem BioAssay (NCATS).
Where “and” joins values, the source holds several entries; their conditions need not be identical. Equal entries are not always repeated. Results filed as inconclusive are left out. Calls of active or inactive are those of the source. Unless noted, calls follow the shape of the dose curve; as a rule, active = well fitted curve in the direction sought with a large enough effect; inconclusive = small, poorly fitted or top-dose-only effect, or another doubt; inactive = no such curve, though single readings can be large; an effect the other way counts as inactive or inconclusive.

How the values were obtained:
[1] = Cell Viability - SH-SY5Y (AID 544); details: SH-SY5Y neuroblastoma cell viability; viability change, negative = cytotoxic: at 92.2 µM (top of the series);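 also: cells exposed to compound for 40 hours; 0% = DMSO alone and -100% = 100 µM tamoxifen; nearly all actives have a fitted effect of over 55% in size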
Procedure, shortened: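 SH-SY5Y human neuroblastoma cells (1500/well) incubated 5 h, then compound-treated 40 h at 37 °C in complete medium. Viability read as intracellular ATP by CellTiter-Glo luminescence after 20 min; AC50 from Hill-equation fits of qHTS concentration-response.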

[2] = Cell Viability - Renal Proximal Tubule (AID 545); details: renal proximal tubule cells viability, primary cells of rat origin; activity change, negative = cytotoxicity: at 91.7 µM (top of the series);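 also: cells exposed to compound for 40 hours; nearly all actives have a fitted effect of over 40% in size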; also: potency is read from the fitted curve at half-maximal effect;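 as to activity change, negative = cytotoxicity: 0% = DMSO only and -100% = 100 µM tamoxifen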
Procedure, shortened: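 Luminescent ATP signal (CellTiter-Glo) served as the viability read-out after 40 hr compound exposure of freshly isolated rat proximal tubule cells at 37 °C. Concentration-dependent ATP loss was fitted with the Hill equation to give AC50.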

[3] = Cell Viability - LYMP2-001 (AID 921);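 also: 0% = DMSO only and full inhibition = tetraoctylammonium bromide control wells; nearly all actives have a fitted effect of over 70% in size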
Procedure, shortened: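 Steps: seed 2500 lymphoblastoid cells/well; 5 hr, 37 C; add compound; 24 hr, 37 C; CellTiter-Glo reagent, 30 min room temperature; read luminescence. Concentration-response modeled by Hill equation for AC50.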

[4] = MultiTox-Fluor Cytotoxicity Assay - LYMP1-001 - Live Cells (AID 947);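 also: 0% = DMSO only and full inhibition = tetraoctylammonium bromide control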
[5] = Cell Viability - LYMP2-005 (AID 967);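 also: plate controls were DMSO only for no effect and 92 µM tetraoctylammonium bromide control for full effect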
Procedure, shortened: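 Acute cytotoxicity is scored as a concentration-dependent drop in intracellular ATP in human lymphoblastoid LYMP2-005 cells after 24 h compound treatment. ATP is quantified by luciferase luminescence, and AC50 is derived by Hill-equation modelling.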

[6] = Cell Viability - LYMP2-017 (AID 972); also: % is scaled to controls: 0 for no effect and ±100 for the full control effect; nearly all actives have a fitted effect of over 55% in size
Procedure, shortened: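 LYMP2-017 human lymphoblastoid cells (2500/well) settled 5 hr at 37 C, then exposed to compound 24 hr at 37 C in complete medium. Viability taken as intracellular ATP by CellTiter-Glo luminescence after 30 min at RT; AC50 from Hill fits.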

[7] = Cell Viability - LYMP2-019 (AID 973);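 also: 0% = DMSO alone and full effect = 92 µM tetraoctylammonium bromide; nearly all actives have a fitted effect of over 55% in size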
Procedure, shortened: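 Human lymphoblastoid LYMP2-019 cells (2500/well) preincubated 5 h at 37 C, then treated 24 h at 37 C in complete medium. Viability by CellTiter-Glo ATP luminescence after 30 min at room temperature; AC50 from Hill fits.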

[8] = Cell Viability - LYMP2-021 (AID 974);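 also: compound exposure lasts 24 hours at 37 °C; % is scaled to controls: 0 for no effect and ±100 for the full control effect; nearly all actives have a fitted effect of over 55% in size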
Procedure, shortened: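 Human lymphoblastoid LYMP2-021 cells, 2500/well in complete medium, treated 24 hours at 37 C. Intracellular ATP by CellTiter-Glo luminescence (30 min, RT); AC50 from Hill fits of concentration-response.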

[9] = Cell Viability - LYMP2-006 (AID 978); also: % is scaled to controls: 0 for no effect and ±100 for the full control effect; nearly all actives have a fitted effect of over 60% in size
Procedure, shortened: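 Cells are seeded at 2500 per well and rested 5 hr at 37 C. Compounds are added across a concentration series for 24 hr at 37 C, after which ATP is quantified by luciferase luminescence.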

[10] = Cell Viability - LYMP2-010 (AID 981)
Procedure, shortened: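 Human lymphoblastoid LYMP2-010 cells (2500/well) treated 24 h at 37 C in complete medium; viability read as intracellular ATP by CellTiter-Glo luminescence. AC50 from Hill fits of concentration-response data; tetraoctylammonium bromide positive control.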

[11] = Cell Viability - LYMP2-012 (AID 982)
[12] = Cell Viability - LYMP2-024 (AID 988);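 also: plate controls were DMSO only for no effect and 92 µM tetraoctylammonium bromide for full effect; nearly all actives have a fitted effect of over 60% in size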
Procedure, shortened: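 Human lymphoblastoid LYMP2-024 cells (2500/well) rested 5 hr, then treated with compound for 24 hr at 37 C in complete medium. Viability was measured as intracellular ATP by CellTiter-Glo luminescence. AC50 values came from Hill-equation fits.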

[13] = biological target: Glucocorticoid receptor (Homo sapiens) (UniProt P04150); assay: qHTS assay for small molecule agonists of glucocorticoid receptor signaling (AID 588532; active = well fitted curve in the direction sought with a large enough effect in the signal ratio, with a control signal flat; the % refers to the signal ratio;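 also: 100% = dexamethasone at 0.1 µM and 0% = DMSO only wells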); details: HeLa MMTV-bla, beta-lactamase ratio, agonist, 18 h; stronger effect = higher value; percent of dexamethasone control, DMSO zero
Chain of Glucocorticoid receptor (Homo sapiens) (P04150 whole entry, looked up): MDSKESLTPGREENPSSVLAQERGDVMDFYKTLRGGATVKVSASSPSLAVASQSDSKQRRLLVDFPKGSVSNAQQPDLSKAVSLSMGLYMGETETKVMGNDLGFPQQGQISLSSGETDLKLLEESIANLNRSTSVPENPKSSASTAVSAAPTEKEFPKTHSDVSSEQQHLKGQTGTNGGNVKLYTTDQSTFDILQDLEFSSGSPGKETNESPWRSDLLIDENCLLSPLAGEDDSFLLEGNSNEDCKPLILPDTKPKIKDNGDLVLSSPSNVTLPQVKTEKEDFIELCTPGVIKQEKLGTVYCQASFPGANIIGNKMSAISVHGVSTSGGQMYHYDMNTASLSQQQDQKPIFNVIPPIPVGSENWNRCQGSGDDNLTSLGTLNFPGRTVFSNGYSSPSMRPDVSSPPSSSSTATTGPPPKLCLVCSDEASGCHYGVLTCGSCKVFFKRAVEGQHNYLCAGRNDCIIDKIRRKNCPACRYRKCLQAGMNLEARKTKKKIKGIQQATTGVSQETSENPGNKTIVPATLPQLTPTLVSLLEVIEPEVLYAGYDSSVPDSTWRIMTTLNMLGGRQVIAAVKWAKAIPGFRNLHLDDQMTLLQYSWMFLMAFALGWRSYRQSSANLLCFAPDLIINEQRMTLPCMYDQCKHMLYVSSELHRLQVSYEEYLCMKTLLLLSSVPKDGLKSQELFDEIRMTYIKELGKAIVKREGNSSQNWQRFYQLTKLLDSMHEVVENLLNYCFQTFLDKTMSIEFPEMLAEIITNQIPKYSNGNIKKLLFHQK
Procedure, shortened: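 Agonist-mode qHTS: GRE-driven beta-lactamase in HeLa cells exposed 18 h to titrated compounds (up to 92 uM), then CCF4 ratio read after 2 h at RT; Hill-fitted EC50, efficacy relative to 0.1 uM dexamethasone.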

[14] = qHTS assay for small molecule agonists of retinoid X receptor alpha signaling (AID 588544; calls by dose curve;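 as to activation: 0% = DMSO basal wells and 100% = reference agonist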); details: HEK293T RXRa-UAS-bla, beta-lactamase reporter, 18 h; 530 nm emission
[15] = biological target: Retinoic acid receptor RXR-alpha (Homo sapiens) (UniProt P19793); assay: as above
Chain of Retinoic acid receptor RXR-alpha (Homo sapiens) (P19793 whole entry, looked up): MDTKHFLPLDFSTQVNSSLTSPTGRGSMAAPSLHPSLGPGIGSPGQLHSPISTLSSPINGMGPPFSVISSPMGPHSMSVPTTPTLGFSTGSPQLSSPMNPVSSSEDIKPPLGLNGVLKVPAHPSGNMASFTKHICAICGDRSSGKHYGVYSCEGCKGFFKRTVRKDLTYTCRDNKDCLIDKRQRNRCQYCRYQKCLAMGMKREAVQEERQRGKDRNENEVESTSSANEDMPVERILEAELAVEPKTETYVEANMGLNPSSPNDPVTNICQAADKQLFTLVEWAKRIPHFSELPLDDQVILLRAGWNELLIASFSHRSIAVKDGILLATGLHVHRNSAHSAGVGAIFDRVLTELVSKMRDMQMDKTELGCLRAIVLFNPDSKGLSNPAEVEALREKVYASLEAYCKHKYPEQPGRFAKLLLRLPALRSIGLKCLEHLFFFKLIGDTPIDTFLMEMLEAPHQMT

[16] = biological target: Thyroid hormone receptor beta (Homo sapiens) (UniProt P10828); assay: qHTS assay for small molecule agonists of thyroid hormone receptor beta signaling (AID 588545; calls by dose curve;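 also: 0% = DMSO only and 100% = 10 nM T3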)
Chain of Thyroid hormone receptor beta (Homo sapiens) (P10828 whole entry, looked up): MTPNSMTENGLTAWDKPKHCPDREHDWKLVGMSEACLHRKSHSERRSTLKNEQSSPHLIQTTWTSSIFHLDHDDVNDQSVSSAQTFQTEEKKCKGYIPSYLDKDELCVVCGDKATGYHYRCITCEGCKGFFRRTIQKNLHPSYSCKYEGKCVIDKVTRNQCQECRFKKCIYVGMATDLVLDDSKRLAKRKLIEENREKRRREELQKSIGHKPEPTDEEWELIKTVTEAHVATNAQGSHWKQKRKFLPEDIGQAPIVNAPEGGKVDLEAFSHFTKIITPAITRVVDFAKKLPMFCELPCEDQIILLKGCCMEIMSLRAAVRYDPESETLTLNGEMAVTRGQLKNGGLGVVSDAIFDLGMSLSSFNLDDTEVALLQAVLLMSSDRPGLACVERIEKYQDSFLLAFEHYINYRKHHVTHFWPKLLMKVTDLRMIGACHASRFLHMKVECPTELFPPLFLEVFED
Procedure, shortened: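 Stimulation of a TR-driven beta-lactamase reporter was quantified in GripTite HEK 293 cells. Compound series ran for 18 hrs; curves were normalized to T3 and DMSO controls and fitted to yield EC50.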

[17] = qHTS assay for small molecule disruptors of the mitochondrial membrane potential - 5 hr assay (AID 651755; calls by dose curve; also: % is scaled to controls: 0 for no effect and ±100 for the full control effect; nearly all actives have a fitted effect of over 40% in size)
Procedure, shortened: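 HepG2, 2,000 cells/well, overnight attach; cpd or DMSO 5 hr, 37C/5% CO2; Mito-MPS 30 min 37C; fluor 490/535 + 540/590 nm.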

[18] = qHTS assay for small molecule agonists of the antioxidant response element (ARE) signaling pathway measured by Nrf2-dependant transcriptional activity (AID 720636; active = well fitted curve in the direction sought with a large enough effect in the repeat runs; an effect the other way counts as inactive or inconclusive;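 also: HepG2 cells with an ARE-driven luciferase reporter; % of control where 0% means no effect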)
Procedure, shortened: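 Cells: ARE-luc HepG2 with Nrf2-responsive luciferase. Medium contained 1% dialyzed FBS. Compound exposure lasted 16 hr at 37 C and 5% CO2, followed by ONE-Glo luciferase detection.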

[19] = qHTS assay for small molecule activators of the p53 signaling pathway (AID 651743; active = well fitted activation curve with a large enough effect in the signal ratio, not every such curve was filed as active; the % refers to the signal ratio; also: % of control where 0% means no effect); details: HCT-116 p53RE-bla, beta-lactamase FRET ratio, 16 h; activation: stronger effect = higher value
Procedure, shortened: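 Read-out is fluorescence intensity from the LiveBLAzer B/G FRET substrate, added for 2 hours at room temperature after HCT-116 p53RE-bla cells had been incubated with compounds for 16 hours at 37 C.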

[20] = qHTS assay for small molecule disruptors of the mitochondrial membrane potential - 1 hr assay (AID 651754; calls by dose curve; also: % is scaled to controls: 0 for no effect and ±100 for the full control effect; nearly all actives have a fitted effect of over 35% in size)
Procedure, shortened: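 HepG2 cells, attached overnight, were exposed to compound for 1 hr at 37C, then stained 30 min with a potentiometric dye. Ratio of red aggregate (590nm) to green monomer (535nm) fluorescence reports membrane potential; collapse shifts signal toward green.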

S=C(NC1CCCCC1)NC1CCCCC1
7.4%: max response [14]
inactive: Potency [1] | Potency [2] | Potency [3] | Potency [4] | Potency [5] | Potency [6] | Potency [7] | Potency [8] | Potency [9] | Potency [10] | Potency [11] | Potency [12] | activation [13] 9% | Potency [15] | Potency [16] | Potency [17] | Potency [18]

c1ccc(Nc2cccc3ccccc23)cc1
inactive: Potency [1] | Potency [2] | Potency [3] | Potency [4] | Potency [5] | Potency [6] | Potency [7] | Potency [8] | Potency [9] | Potency [10] | Potency [11] | Potency [12] | Potency [15] | Potency [16] | activation [19] -1.55% and -1.95%
-7.08% and 4.25%: max response [14]

Cc1cc(=O)oc2cc(O)cc(O)c12
inactive: Potency [1] | Potency [2] | Potency [3] | Potency [4] | Potency [5] | Potency [6] | Potency [7] | Potency [8] | Potency [9] | Potency [10] | Potency [11] | Potency [12] | activation [13] 9.06% | Potency [16] | activation [19] 10.2% | Potency [18]

Cc1cccnc1
inactive: Potency [1] | Potency [2] | Potency [3] | Potency [4] | Potency [5] | Potency [6] | Potency [7] | Potency [8] | Potency [9] | Potency [10] | Potency [11] | Potency [12] | Potency [15] | Potency [20] | Potency [17] | Potency [18]
9.82%: max response [14]

O=C1c2ccccc2C(=O)C1(O)O
active: Potency [2] 1.58 µM
5.07%: max response [14]
inactive: Potency [6] | Potency [8] | Potency [9] | Potency [15] | Potency [16] | Potency [17] | Potency [18]

C=CC(C)(O)CCCC(C)CCCC(C)CCCC(C)C (configuration not stated)
inactive: Potency [1] | Potency [2] | Potency [3] | Potency [4] | Potency [6] | Potency [7] | Potency [8] | Potency [9] | Potency [10] | Potency [11] | Potency [12] | activation [13] 1.44% | Potency [15] | Potency [16] | activation [19] -2.56% | Potency [18]
-17.1%: max response [14]

CCCCCCCC/C=C\CCCCCCCC(=O)N(CCO)CCO
inactive: Potency [3] | Potency [4] | Potency [5] | Potency [6] | Potency [8] | Potency [9] | Potency [10] | Potency [11] | Potency [12] | Potency [15] | activation [19] -2.93% | Potency [20] | Potency [17] | Potency [18]
13.2%: max response [14]
active: viability change, negative = cytotoxic [1] -99.3%

C[Si](C)(C)Cl
8.09%: max response [14]
inactive: Potency [2] | Potency [3] | Potency [5] | Potency [6] | Potency [7] | Potency [8] | Potency [9] | Potency [10] | Potency [11] | Potency [12] | activation [13] 10.5% | Potency [15] | Potency [16] | activation [19] -2.87% | Potency [20] | Potency [17] | Potency [18]
